# Measurements reported in PubChem BioAssay (NCATS).
# Records with an inconclusive call do not appear. Values without a mark were called inactive. Calls follow the shape of the dose curve; as a rule, active = well fitted inhibition curve with a large enough effect; inconclusive = small, poorly fitted or top-dose-only effect; inactive = flat fitted curve, though single readings scatter.
# Target: Calcium and integrin-binding protein 1 (Homo sapiens) (UniProt Q99828)
# Test: Primary qHTS for Identification of Calcium Integrin Binding Protein 1 (CIB1) Competitor (AID 1508620); also: top concentration of the series differs between compounds
# Conditions: CIB1-GST / FITC-alphaIIb peptide fluorescence polarization; series mostly up to 114 µM; activity change, negative = inhibition: at the top concentration
# Outline: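 Fluorescence polarization competition: GST-tagged CIB1 (1 uM final) preincubated with compound 15 min at room temperature, then FITC-labelled alphaIIb peptide (100 nM final) added. After 15 min at room temperature, polarization read at Ex 480/Em 540.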
# % is scaled to controls: 0 for no effect and ±100 for the full control effect.
# Sequence of Calcium and integrin-binding protein 1 (Homo sapiens) (Q99828 whole entry, looked up): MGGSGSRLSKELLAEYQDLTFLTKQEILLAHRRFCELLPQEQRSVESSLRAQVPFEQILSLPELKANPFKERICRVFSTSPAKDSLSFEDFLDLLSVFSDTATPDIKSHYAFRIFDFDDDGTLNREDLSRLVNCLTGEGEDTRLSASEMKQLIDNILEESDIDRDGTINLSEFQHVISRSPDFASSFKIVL
row,Compound,"activity change, negative = inhibition"
1,Nc1ncnc2c1c(-c1ccc(Cl)cc1)nn2-c1cccc(-c2cnnn2Cc2cccc(-c3ccccc3)c2)c1,-1.86%
2,C=C(C=O)[C@]1(O)C[C@@]2(C)C(=CC1=O)C=C[C@H](OC(=O)/C=C/C=C/[C@H](C)CC)[C@@H]2C,-5.48% [at 57.7 µM]
3,C=C1C(=O)O[C@@H]2/C=C(\C)CC/C=C(\C)CC[C@@H]12,-10.4%
4,CNC(=O)COC(=O)N1CCC(CCc2ccc(Cl)cc2)CC1,-3.28%
5,Cc1nc(Nc2ccc(F)cc2)nc(N2CCc3ccccc3C2C)c1C (stereo unspecified),2.29%
6,Cc1ccc(-c2ncc[nH]2)cc1NC(=O)c1ccc(OCc2ccccn2)cc1,5.09%
7,C/C=C(\C)[C@@H]1C(C)=C[C@@H]2[C@H]([C@@H]1/C=C/C=C/C(=O)O)[C@@H](C)CC[C@@H]2O,-3.93% [at 57.7 µM]
8,C#CCNCc1cc2cc(OCc3ccccc3)ccc2[nH]1,2.49%
9,C=C1/C(=C/C=C2\CCC[C@]3(C)[C@@H]([C@H](C)/C=C/[C@@H](C)C(C)C)CC[C@@H]23)C[C@@H](O)C[C@@H]1O,4.66%
10,COc1cccc(-c2cn(-c3ccc(CCN4CCC(O)CC4)cc3)c3ncnc(N)c23)c1,1.22%
11,CC(C)C[C@H](C(=O)O)c1cc(-c2ccc(C(F)(F)F)cc2)cc(-c2ccc(C(F)(F)F)cc2)c1,6.58%
12,CN(C)CC#CCCC(=O)C(O)(c1ccccc1)C1CCC1 (stereo unspecified),4.4%
13,C=C1C(=O)OC2C1CCC1(C)C(O)CCC(=C)C21 (stereo unspecified),-0.307%
14,CC(=O)O[C@H]1C[C@@](O)(C(C)C)[C@@H]2[C@@H](OC(=O)c3ccc(O)cc3)CC(C)=CC[C@@]12C,-5% [at 57.7 µM]
15,C/C(=C/C=C\C=C\Cc1cnco1)[C@@H](O)C(C)(C)C(N)=O,5%
16,Cc1cc2ncc(C(=O)NCC(C)(C)NCC(=O)N3CCC[C@H]3C#N)cn2n1,-9.89%
17,C=C1/C(=C/C=C2\CCC[C@@]3(C)C2CCC3[C@H](C)/C=C/[C@@H](O)C2CC2)C[C@@H](O)C[C@@H]1O (stereo partly specified),-1.17%
18,COc1ccc(CN2CCN(CCCSc3cc(C(C)(C)C)c(O)c(C(C)(C)C)c3)CC2)c(OC)c1OC,-0.336% [at 30.2 µM]

row,Compound,"activity change, negative = inhibition"
1,CN[C@@H]1[C@H](O[C@H]2[C@H](O[C@@H]3[C@@H](O)[C@H](O)[C@@H](N=C(N)N)[C@H](O)[C@H]3N=C(N)N)O[C@@H](C)[C@]2(O)CO)O[C@@H](CO)[C@H](O)[C@H]1O,2.69%
2,C[C@]12CC[C@@H]3c4ccc(O)c(O)c4CC[C@H]3[C@@H]1CCC2=O,-10.1%
3,C/C1=C\[C@@H](C)C[C@@H](C)[C@@H](Cc2cnco2)OC(=O)/C(C)=C/[C@@H](C)C[C@@H](C)[C@@H](Cc2cnco2)OC1=O,-2.26% [at 57.7 µM]
4,C=C1C(=O)OC2/C=C(\COC(C)=O)CC/C=C(\C=O)CC(OC(=O)C(C)CC)C12 (stereo unspecified),2.02% [at 57.7 µM]
5,COc1cccc(NCCC2(c3ccccc3)CC(C)(C)OC(C)(C)C2)c1,-8.02%
6,CC/C(C)=C/C(=O)OC1C(OC2(C)CCC3C(C4C(C)CCC42)C3(C)C)OC(C)C(O)C1O (stereo unspecified),-10.4% [at 57.7 µM]
7,Cc1ccc(CNc2ncnc3ccc(-c4ccc(CO)o4)cc23)o1,-1.87%
8,CC(=O)NC(C)c1cnc(-c2cnc(Oc3ccc(OC(C)C)cc3)s2)s1 (stereo unspecified),-5.49%
9,CCOC(=O)C1(CCOc2ccccc2)CCN(Cc2ccc(O)c(Cl)c2)CC1,3.15%
10,C=C[C@@]1(C)CCC2C(=CCC3[C@]2(C)CCC[C@@]3(C)C(=O)O)C1 (stereo partly specified),-0.804%
11,C=CCc1ccc(OC(C)Cc2ccc(OC)c(OC)c2)c(OC)c1 (stereo unspecified),4.5% [at 57.7 µM]
12,Cc1noc(-c2ccc(-c3ccc(CC(=O)O)cc3)cc2)c1NC(=O)O[C@H](C)c1ccccc1Cl,-7.63%
13,CC(=O)O[C@H]1[C@@]2(O)C[C@H](C)[C@H](OC(=O)c3ccccc3)[C@@H]2[C@@H](OC(=O)CO)[C@]2(OC(C)=O)C[C@H]3C(=O)C(C)(C)C[C@@H]3[C@@]1(C)[C@H]2OC(C)=O,2.32% [at 30.2 µM]
14,CCCCCc1ccc(/C=C/C(=O)Nc2cc(Cl)ccc2C(=O)O)cc1,4.99%
15,CC[C@@H]1C[C@]1(NC(=O)[C@@H]1C[C@@H]2CN1C(=O)[C@H](C(C)(C)C)NC(=O)OCC(C)(C)CCCCc1cccc3c1CN(C3)C(=O)O2)C(=O)NS(=O)(=O)C1CC1,-4.47%
16,O=C(Nc1cccc(C(F)(F)F)c1)Nc1ccc(Br)cc1-c1nn[nH]n1,-11%
17,N#CC(CCCN1CCN(/N=C/c2cccnc2)CC1)(c1ccccc1)c1ccccc1,-20.3%
18,COc1cc(OC)c(NC(=O)c2ccc(Cc3cc4c(cc3C)C(C)(C)CCC4(C)C)o2)c(OC)c1,2.59%
